Assay outcomes: PubChem, National Center for Advancing Translational Sciences (NCATS)
This is a sample that favours compounds with a hit; in the whole collection about 6.8% have one here.
PTAP TSG101 blk: blocks PTAP/TSG101 interaction to inhibit HIV-1 budding; Fluorescence polarization, FITC-PTAP peptide / Tsg101 binding; AID 493005; 340,000 tested, under 10 active; Potency, µM (series often up to 115 µM), usual class: inhibitors; active means well fitted inhibition curve with a large enough effect in the main read-out, with a control signal flat, not every such curve was filed as active; inconclusive means small, poorly fitted or top-dose-only effect, or effect the other way, or a change in a side signal; inactive means no such curve, though single readings can be large or run the other way
Target sequence (Q99816 whole entry, looked up): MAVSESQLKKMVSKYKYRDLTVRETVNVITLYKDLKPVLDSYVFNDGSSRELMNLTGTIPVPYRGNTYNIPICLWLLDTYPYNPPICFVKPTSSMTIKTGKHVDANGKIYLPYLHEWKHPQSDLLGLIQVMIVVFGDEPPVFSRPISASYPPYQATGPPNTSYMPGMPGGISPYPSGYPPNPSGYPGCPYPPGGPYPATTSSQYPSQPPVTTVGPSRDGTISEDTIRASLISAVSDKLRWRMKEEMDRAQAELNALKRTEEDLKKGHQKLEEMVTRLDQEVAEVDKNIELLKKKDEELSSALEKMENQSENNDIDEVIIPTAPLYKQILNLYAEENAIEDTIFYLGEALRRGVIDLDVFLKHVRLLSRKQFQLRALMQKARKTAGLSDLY
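FP read-out: FITC-PTAP peptide, 50 nM final, binding Tsg101 binding domain, 10 uM final; 20 min, r.t.; 10 mM HEPES pH 7.5, 0.15 M NaCl, 0.01% Tween 20, 3 mM EDTA, 0.1 mM TCEP.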
KB-V1 cytotox: KB-V1 MDR subline cytotoxicity; AID 1347076; KB-V1 MDR cells viability, CellTiter-Glo, 72 h; Potency, µM (highest dose often 46.1 µM), hits mostly cytotoxic; 3.4% of 400,000 active; further: nearly all actives have a fitted effect of over 60% in size
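Cytotoxicity toward P-gp-expressing KB-V1 cells was determined as loss of CellTiter-Glo luminescence after 72 h at 37 degrees C. Compounds were tested in quantitative HTS format across a concentration range, with curves fitted to normalized data.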
KB-3-1 cytotox: kills parental KB-3-1 adenocarcinoma cells; KB-3-1 viability, CellTiter-Glo ATP luminescence, 72 h; Potency, µM (highest dose often 46.1 µM), usual class: cytotoxic; 1.4% of 400,000 active; further: nearly all actives have a fitted effect of over 60% in size
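KB-3-1 cells, DMEM (no phenol red) + 10% FBS; compound by pin transfer, 72 h, 37 °C. Readout: CellTiter-Glo luminescence after 10 min. Data normalized, curve-fitted.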
SW480 rerep: inducers of DNA re-replication in SW480 colon cancer cells | 1.8% of 340,000 active | AID 624297 | SW480 DNA re-replication, Hoechst DNA content imaging, 48 h | Potency, µM (highest dose often 46.1 µM), hits mostly activators; further: nearly all actives have a fitted effect of over 55% in size
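DNA re-replication was detected as more nuclei of elevated Hoechst intensity after 48 hr exposure to compound (23 nL pinned per well of 250 cells).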
PINK1 expr mod: PINK1 expression modulation; PINK1 immunofluorescence, high-content cytometry, 24 h; Potency, µM (series often up to 76.6 µM), hits mostly activators; 0.2% of 410,000 active; active means well fitted activation curve with a large enough effect; inconclusive means small, poorly fitted or top-dose-only effect; cell line not stated here; further: nearly all actives have a fitted effect of over 65% in size
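Measures PINK1 amount and localization on or inside mitochondria by immunofluorescence. Stable cells get compounds at 5 concentrations for 24 hours before fixation and staining; CCCP controls included.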
MCF10A rerep: DNA re-replication induction in MCF 10a cells. MCF 10A DNA re-replication, Hoechst nuclear intensity, 48 h. Potency, µM (titrated, usually from 46.1 µM), hits mostly activators. 2.9% of 350,000 active; further: nearly all actives have a fitted effect of over 50% in size
A number is an active result; 0 = inactive; ? = inconclusive; - = not tested or not shown. Unless noted, the call rests on the fitted dose curve; in most records, active means well fitted curve in the direction sought with a large enough effect; inconclusive means small, poorly fitted or top-dose-only effect, or another doubt; inactive means no such curve, though single readings can be large; an effect the other way counts as inactive or inconclusive.

SMILES	PTAP TSG101 blk	KB-V1 cytotox	KB-3-1 cytotox	SW480 rerep	PINK1 expr mod	MCF10A rerep
CCCC(=O)Nc1nc2ccc(S(=O)(=O)N3CCCCC3)cc2s1	0	?	13µM	3.7µM	0	?
COc1ccc(C2C(Oc3ccccc3)C(=O)N2c2cc(C)ccc2C)cc1OC (stereo not drawn)	0	6.5µM	0	0	0	0
Cc1nn(-c2ccc(F)cc2)c2sc(C(=O)N3CCCCCC3)cc12	0	0	0	0	0	?
CC1CC1c1ccc(/C=C(\C#N)C(=O)Nc2ccccc2Cl)o1 (stereo not drawn)	0	?	0	0	0	16µM
C=Cc1ccc(Cn2c(C)c(C(=O)NCc3ccc4c(c3)OCO4)sc2=O)cc1	-	?	?	-	0	-
Cc1cc(N2CCN(C)CC2)nc2ccc(NC(=S)N3CCN(c4cccc(Cl)c4)CC3)cc12	0	0	0	9.2µM	0	7.31µM
COc1ccc(-c2cc(NC=O)c3ncc(-c4cccc(C(F)(F)F)c4)n3c2)c(OC)c1	-	?	?	-	0	-
Cc1cc(-c2ccccc2)nc(SCC(=O)c2cccc([N+](=O)[O-])c2)n1	0	?	0	16µM	?	?
CCOc1ccccc1CNC(=O)c1oc2c(c1C)-c1nn(Cc3cccc(Cl)c3)cc1CC2	-	-	-	-	0	-
N#CC1=C(N)NC(=S)C(C(N)=O)C1c1ccc(Cl)cc1Cl (stereo not drawn)	0	?	0	16.4µM	0	14.6µM
COCCNC(=O)c1c(N)n(CCC2=CCCCC2)c2nc3ccccc3nc12	0	?	?	21µM	0	15µM
Cc1cc(C(=O)OCC(=O)N2CC(=O)Nc3ccccc32)c(C)n1-c1ccc(F)cc1	0	16µM	?	0	0	0
O=C(COc1ccc(S(=O)(=O)N2CCCC2)cc1)NCC1CCCO1 (stereo not drawn)	0	0	0	?	0	0
CCOc1ccccc1NC(=O)CSC1=C(C#N)C(c2ccco2)C(C(=O)Nc2nc3ccccc3s2)=C(C)N1 (stereo not drawn)	0	0	0	3.7µM	?	?
O=S(=O)(Nc1ccc(O)c(Sc2nc3ccccc3s2)c1)c1ccc(Cl)cc1	0	16µM	?	0	0	21µM
CN(C)S(=O)(=O)c1ccc2c(c1)N(CC(=O)N1CCN(c3cccc(Cl)c3)CC1)CCS2	-	?	0	-	0	-
CCCn1c(CCC(=O)Nc2cc(Cl)c(OC)cc2OC)nc2cccnc21	-	0	0	-	0	-
CCN1C(=O)/C(=C/c2ccc(C)o2)N(C)C1=S	0	?	0	18µM	0	?
Cc1cccc2cc(CN(CC3CCCO3)C(=O)c3ccccc3F)c(N(C)C)nc12 (stereo not drawn)	-	-	-	-	0	-
COC(=O)c1c(NS(=O)(=O)c2ccc3ccccc3c2)sc2c1CCCC2	0	16.4µM	0	0	0	?
CCCCOc1ccc(CNC(=O)Cc2ccc(NC(=O)N3CCSc4ncccc43)cc2)cc1	-	0	0	-	0	-
COc1cc2ccccc2ccc1=NO	0	16µM	?	?	0	?
O=C(CN1Cc2ccccc2OC(c2ccccc2F)C1)NC(c1ccccn1)C(F)(F)F (stereo not drawn)	-	-	-	-	0	-
N#Cc1c(N2CCSCC2)nsc1-c1ccccc1Cl	0	4.61µM	3.66µM	?	0	?
CCOC(=O)c1cnc(-n2nc(C)cc2C)nc1NNc1ncc(-c2ccccc2)cn1	0	?	?	0	?	0
COCC(=O)Nc1cc(C(=O)NC2Cc3ccccc3C2)cc2nc(-c3cccnc3)n(C)c12	-	-	-	-	0	-
N#Cc1nc(-c2ccc(OCc3ccccc3)cc2)oc1NCc1ccco1	0	0	0	0	0	?
CCOc1ccc(NC(=O)c2c(NCc3sccc3C)sc3c2CCCCC3)cc1	-	-	-	-	0	-
COc1ccc(CN2CCC3(CCC(CNC(=O)c4ccco4)O3)CC2)c(OC)c1C (stereo not drawn)	-	-	-	-	0	-
CCOC(=O)c1ccc(N2C(=O)c3n[nH]c(C)c3C2c2ccccc2OC)cc1 (stereo not drawn)	-	0	0	-	0	-
